{
  "source": "PubChem BioAssay (NCATS)",
  "key": {"[1]": {"target": "Voltage-gated inwardly rectifying potassium channel KCNH2 (Homo sapiens) (UniProt Q12809)", "sequence (Q12809 whole entry, looked up)": "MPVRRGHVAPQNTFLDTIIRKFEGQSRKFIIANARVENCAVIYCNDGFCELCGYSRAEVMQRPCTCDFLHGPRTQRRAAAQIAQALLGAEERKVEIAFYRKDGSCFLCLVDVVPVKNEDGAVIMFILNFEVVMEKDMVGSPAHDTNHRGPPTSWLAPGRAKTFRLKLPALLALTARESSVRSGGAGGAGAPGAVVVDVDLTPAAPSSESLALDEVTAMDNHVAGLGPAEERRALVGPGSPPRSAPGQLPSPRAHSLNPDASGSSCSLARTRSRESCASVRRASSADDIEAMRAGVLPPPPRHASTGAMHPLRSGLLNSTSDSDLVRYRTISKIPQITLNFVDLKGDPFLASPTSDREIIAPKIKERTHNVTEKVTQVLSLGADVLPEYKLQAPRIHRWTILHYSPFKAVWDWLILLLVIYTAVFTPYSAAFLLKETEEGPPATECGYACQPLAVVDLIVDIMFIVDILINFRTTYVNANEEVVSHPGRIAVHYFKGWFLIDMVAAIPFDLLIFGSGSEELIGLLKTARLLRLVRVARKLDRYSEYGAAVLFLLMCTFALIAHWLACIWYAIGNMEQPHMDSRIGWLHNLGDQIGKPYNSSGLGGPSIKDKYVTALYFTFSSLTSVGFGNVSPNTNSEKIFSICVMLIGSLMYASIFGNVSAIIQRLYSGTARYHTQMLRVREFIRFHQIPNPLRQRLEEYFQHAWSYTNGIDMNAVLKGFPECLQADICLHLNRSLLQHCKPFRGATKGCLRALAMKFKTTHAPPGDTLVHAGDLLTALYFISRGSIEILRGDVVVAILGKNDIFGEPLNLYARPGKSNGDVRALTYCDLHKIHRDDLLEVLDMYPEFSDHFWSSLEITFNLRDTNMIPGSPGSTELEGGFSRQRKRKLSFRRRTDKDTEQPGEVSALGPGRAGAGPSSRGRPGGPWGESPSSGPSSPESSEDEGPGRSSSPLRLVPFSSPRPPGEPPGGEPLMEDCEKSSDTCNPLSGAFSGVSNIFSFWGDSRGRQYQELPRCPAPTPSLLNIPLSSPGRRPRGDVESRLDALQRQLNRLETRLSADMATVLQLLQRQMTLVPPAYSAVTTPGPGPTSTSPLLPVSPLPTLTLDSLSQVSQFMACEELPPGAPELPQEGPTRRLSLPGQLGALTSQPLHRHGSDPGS", "assay": "qHTS Assay for Small Molecule Inhibitors of the Human hERG Channel Activity (AID 588834);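 also: top concentration of the series differs between compounds; lower thallium flux fluorescence means stronger hERG block; nearly all actives have a fitted effect of over 50% in size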", "in_short": "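Thallium-flux (FluxOR) read-out on FDSS: fluorescence read 10 s before and 2 min after stimulation buffer. hERG-BacMam-transduced U2OS cells, compound exposure about 10 min. AC50 by standard Hill equation.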"}, "[2]": {"assay": "S16 Schwann cell viability assay (CellTiter-Glo assay) (AID 624031); also: nearly all actives have a fitted effect of over 70% in size; also: potency is read from the fitted curve at half-maximal effect", "in_short": "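Parental S16 cells, 24 h compound, 37 °C. ATP-luminescence viability; DMSO = 0% activity, empty wells as reference; curves classified by fit quality and efficacy.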"}, "[3]": {"assay": "S16 Schwann cell PMP22 intronic element firefly luciferase assay (AID 624032); also: nearly all actives have a fitted effect of over 30% in size; also: potency is read from the fitted curve at half-maximal effect", "in_short": "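Luciferase reporter of PMP22 intronic-element expression in stably transfected S16 rat Schwann cells, read by ONE-Glo luminescence after 24 h compound exposure at 37 C. Activity scaled between DMSO (0%) and positive-control PTC124; concentration-effect curves quality-classified.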"}, "[4]": {"assay": "S16 Schwann cell PMP22 intronic element beta-lactamase assay (AID 624044; calls by dose curve; also: nearly all actives have a fitted effect of over 15% in size)", "conditions": "S16 rat Schwann cells, PMP22 element beta-lactamase FRET, 24 h; ratio activity, negative = inhibition: at 38.3 µM (top of the series) unless noted", "in_short": "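Beta-lactamase reporter under a PMP22 intronic regulatory element in stable S16 rat Schwann cells; 24 h compound exposure. 460 nm blue signal normalized between DMSO (0%) and potassium clavulanate, with 535 nm FRET tracking viability; curves classed by r2 and response.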"}, "[5]": {"target": "Luciferin 4-monooxygenase (Photinus pyralis) (UniProt P08659)", "sequence (P08659 whole entry, looked up)": "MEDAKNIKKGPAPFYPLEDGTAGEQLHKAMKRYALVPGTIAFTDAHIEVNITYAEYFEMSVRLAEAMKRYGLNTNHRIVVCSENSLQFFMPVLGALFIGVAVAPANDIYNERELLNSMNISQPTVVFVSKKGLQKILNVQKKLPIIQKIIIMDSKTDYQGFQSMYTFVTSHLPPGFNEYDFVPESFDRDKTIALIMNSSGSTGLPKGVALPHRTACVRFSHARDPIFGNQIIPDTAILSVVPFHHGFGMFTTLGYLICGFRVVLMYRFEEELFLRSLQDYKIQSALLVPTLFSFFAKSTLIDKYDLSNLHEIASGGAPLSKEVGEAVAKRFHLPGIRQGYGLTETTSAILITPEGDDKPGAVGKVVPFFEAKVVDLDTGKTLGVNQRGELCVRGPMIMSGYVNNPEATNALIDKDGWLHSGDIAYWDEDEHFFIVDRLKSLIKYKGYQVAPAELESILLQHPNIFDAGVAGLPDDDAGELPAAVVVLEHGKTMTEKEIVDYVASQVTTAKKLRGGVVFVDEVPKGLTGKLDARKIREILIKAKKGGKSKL", "assay": "Biochemical firefly luciferase enzyme assay for NPC (AID 624030); also: potency is read from the fitted curve at half-maximal effect; nearly all actives have a fitted effect of over 70% in size", "in_short": "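Direct inhibition of firefly luciferase enzyme (10 nM final, 50 mM Tris Acetate) assessed by luminescence within 5 minutes. Percent activity scaled between DMSO and PTC124 positive control, with concentration-effect curves classified by fit quality and response.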"}, "[6]": {"assay": "qHTS assay for small molecule agonists of the antioxidant response element (ARE) signaling pathway (AID 651741; active = well fitted activation curve with a large enough effect in the signal ratio; the % refers to the signal ratio; also: potency is read from the fitted curve at half-maximal effect)", "in_short": "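Agonist activity is measured as ARE-driven beta-lactamase expression in a stable HepG2 reporter line, using 16 h compound treatment at 37 C and a FRET substrate fluorescence readout after 2 h.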"}, "[7]": {"assay": "qHTS assay for small molecule activators of the p53 signaling pathway (AID 651743; active = well fitted activation curve with a large enough effect in the signal ratio, not every such curve was filed as active; the % refers to the signal ratio)", "conditions": "HCT-116 p53RE-bla, beta-lactamase FRET ratio, 16 h; activation: stronger effect = higher value", "in_short": "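A beta-lactamase reporter under p53 response element control, stably carried by HCT-116 cells, reported pathway activation. Test compounds were applied for 16 hours at 37 C, and fluorescence was measured 2 hours after adding the B/G FRET substrate.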"}, "[8]": {"assay": "qHTS assay for small molecule activators of the nuclear factor-kappa B (NF-kB) signaling pathway (AID 651749; active = well fitted activation curve with a large enough effect in the signal ratio; the % refers to the signal ratio)", "conditions": "NF-kB-bla ME-180 cells, beta-lactamase FRET ratio, 16 h; stronger effect = higher value", "in_short": "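FRET-based beta-lactamase detection in ME-180 cells reports NF-kB response-element-driven transcription following overnight (16 hr) compound treatment.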"}, "[9]": {"assay": "qHTS assay for small molecule disruptors of the mitochondrial membrane potential - 1 hr assay (AID 651754; calls by dose curve; also: nearly all actives have a fitted effect of over 35% in size)", "in_short": "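In this qHTS format, a 1 hr compound treatment of HepG2 cells precedes Mito-MPS staining, and membrane potential is judged from aggregate (red) against monomer (green) fluorescence intensity.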"}, "[10]": {"assay": "qHTS assay for small molecule disruptors of the mitochondrial membrane potential - 5 hr assay (AID 651755; calls by dose curve; also: nearly all actives have a fitted effect of over 40% in size)", "in_short": "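Membrane-potential dye readout: red aggregate (540 ex/590 em) versus green monomer (490 ex/535 em) fluorescence after 30 min dye loading, following 5 hr compound exposure at 37C of overnight-plated HepG2 cells.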"}, "[11]": {"target": "Tumor necrosis factor (Homo sapiens) (UniProt P01375)", "sequence (P01375 whole entry, looked up)": "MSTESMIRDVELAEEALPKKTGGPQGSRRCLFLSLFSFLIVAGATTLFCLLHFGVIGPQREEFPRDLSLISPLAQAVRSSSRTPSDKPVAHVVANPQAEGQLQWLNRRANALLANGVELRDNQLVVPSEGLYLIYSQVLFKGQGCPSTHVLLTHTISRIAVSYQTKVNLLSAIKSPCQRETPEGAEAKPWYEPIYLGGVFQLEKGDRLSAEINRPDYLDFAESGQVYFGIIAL", "assay": "qHTS assay to identify small molecules that stimulate Tumor Necrosis Factor-alpha (TNF-alpha) secretion (AID 651757; active = well fitted curve in the direction sought with a large enough effect in the signal ratio; the % refers to the signal ratio)", "in_short": "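Using 3000 THP-1 cells per well, compounds and controls were applied for 17 hrs at 37 C. Detection followed with two labeled anti-TNF-alpha antibodies (cryptate donor, XL665 acceptor) for 3 hr at room temperature, measured by TR-FRET.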"}, "[12]": {"assay": "qHTS assay for environmental chemicals that activate the Aryl hydrocarbon Receptor (AhR) signaling pathway (AID 651777); also: nearly all actives have a fitted effect of over 15% in size", "conditions": "1A2-DRE human hepatoma cells, luciferase, 24 h; activation: stronger effect = higher value", "in_short": "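Reporter gene assay: hepatoma cells with DRE/CYP1A2-luciferase, 24 hr compound incubation at 37 C, 5% CO2, luminescence after One-Glo (30 min, RT).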"}, "[13]": {"target": "Peroxisome proliferator-activated receptor alpha (Homo sapiens) (UniProt Q07869)", "sequence (Q07869 whole entry, looked up)": "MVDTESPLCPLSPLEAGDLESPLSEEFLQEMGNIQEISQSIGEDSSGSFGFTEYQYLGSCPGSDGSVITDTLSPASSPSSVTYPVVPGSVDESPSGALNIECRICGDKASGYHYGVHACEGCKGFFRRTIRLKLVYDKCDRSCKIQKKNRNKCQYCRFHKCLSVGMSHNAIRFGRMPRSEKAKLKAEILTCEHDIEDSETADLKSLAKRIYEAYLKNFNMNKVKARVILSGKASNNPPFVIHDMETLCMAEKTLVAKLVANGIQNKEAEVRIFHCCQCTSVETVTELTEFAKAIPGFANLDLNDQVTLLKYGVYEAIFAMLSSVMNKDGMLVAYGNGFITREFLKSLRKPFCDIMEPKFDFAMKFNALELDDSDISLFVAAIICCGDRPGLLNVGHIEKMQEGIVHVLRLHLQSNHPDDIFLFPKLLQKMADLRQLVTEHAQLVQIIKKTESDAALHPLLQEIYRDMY", "assay": "qHTS assay for small molecule agonists of the peroxisome proliferator-activated receptor alpha (PPARalpha) signaling pathway (AID 651778)", "conditions": "PathHunter PPARalpha complementation, chemiluminescence, 6 h; stronger effect = higher value", "in_short": "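Chemiluminescence from complemented enzyme reported PPARalpha activation in cells after 6 hr of compound treatment at 37 C. The detection reagent was incubated for 60 min at room temperature, and compounds were scored as agonists.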"}, "[14]": {"target": "Nuclear receptor ROR-gamma (Homo sapiens) (UniProt P51449)", "sequence (P51449 whole entry, looked up)": "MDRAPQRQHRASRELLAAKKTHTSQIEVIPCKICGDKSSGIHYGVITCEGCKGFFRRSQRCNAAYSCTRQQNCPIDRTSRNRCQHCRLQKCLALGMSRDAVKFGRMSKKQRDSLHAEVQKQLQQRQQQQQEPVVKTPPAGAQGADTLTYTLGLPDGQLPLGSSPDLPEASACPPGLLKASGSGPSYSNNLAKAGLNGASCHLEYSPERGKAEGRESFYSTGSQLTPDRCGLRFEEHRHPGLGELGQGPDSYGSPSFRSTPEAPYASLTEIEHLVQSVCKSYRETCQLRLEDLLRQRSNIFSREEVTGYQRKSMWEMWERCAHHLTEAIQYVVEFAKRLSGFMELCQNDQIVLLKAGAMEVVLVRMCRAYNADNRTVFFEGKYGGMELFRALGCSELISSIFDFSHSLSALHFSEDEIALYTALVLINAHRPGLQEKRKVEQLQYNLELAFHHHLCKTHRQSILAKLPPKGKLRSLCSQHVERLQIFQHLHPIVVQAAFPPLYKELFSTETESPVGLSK", "assay": "qHTS assay for small molecule antagonists of the retinoid-related orphan receptor gamma (ROR-gamma) signaling pathway (AID 651802); also: nearly all actives have a fitted effect of over 60% in size", "in_short": "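Doxycycline-induced reporter activity in engineered CHO cells (TET-inducible ROR, RORE-LUC) was measured by luminescence after 16hr compound exposure at 37C.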"}},
  "note": "Values without a mark were called inactive. Results filed as inconclusive are left out. Where a call stands in place of a potency, no number is given. Activity calls are given as the source filed them. Unless noted, calls follow the shape of the dose curve; as a rule, active = well fitted curve in the direction sought with a large enough effect; inconclusive = small, poorly fitted or top-dose-only effect, or another doubt; inactive = no such curve, though single readings can be large; an effect the other way counts as inactive or inconclusive.",
  "data": [
    {"smiles": "Cc1c(Cl)cccc1Nc1ncccc1C(=O)O", "values": [
      {"measurement": "Potency", "setting": "[1]", "result": "inactive"},
      {"measurement": "Potency", "setting": "[2]", "result": "inactive"},
      {"measurement": "Potency", "setting": "[3]", "result": "inactive"},
      {"measurement": "ratio activity, negative = inhibition", "setting": "[4]", "result": -7.17, "unit": "%"}
    ]},
    {"smiles": "CN=C1C=CC(=C(c2ccc(N(C)C)cc2)c2ccc(N(C)C)cc2)C=C1", "values": [
      {"measurement": "Potency", "setting": "[5]", "result": "14.4 µM (active)"},
      {"measurement": "Potency", "setting": "[2]", "result": "10.2 µM (active)"},
      {"measurement": "Potency", "setting": "[3]", "result": "14.4 µM (active)"}
    ]},
    {"smiles": "CN1C(C(=O)Nc2ccccn2)C(=O)c2sc(Cl)cc2S1(=O)=O", "note": "(stereo not drawn)", "values": [
      {"measurement": "Potency", "setting": "[1]", "result": "inactive"},
      {"measurement": "Potency", "setting": "[2]", "result": "inactive"},
      {"measurement": "ratio activity, negative = inhibition", "setting": "[4]", "result": 6.16, "unit": "%"}
    ]},
    {"smiles": "C[C@H](CCC(=O)O)[C@H]1CC[C@H]2[C@@H]3[C@H](O)C[C@@H]4C[C@H](O)CC[C@]4(C)[C@H]3C[C@H](O)[C@]12C", "values": [
      {"measurement": "Potency", "setting": "[1]", "result": "inactive"},
      {"measurement": "Potency", "setting": "[6]", "result": "inactive"},
      {"measurement": "activation", "setting": "[7]", "result": -1.29, "unit": "%"},
      {"measurement": "activation", "setting": "[8]", "result": -0.745, "unit": "%"},
      {"measurement": "Potency", "setting": "[9]", "result": "inactive"},
      {"measurement": "Potency", "setting": "[10]", "result": "inactive"},
      {"measurement": "Potency", "setting": "[11]", "result": "inactive"},
      {"measurement": "activation", "setting": "[12]", "result": -1.36, "unit": "%"},
      {"measurement": "max response", "setting": "[13]", "result": 0.161, "unit": "%"},
      {"measurement": "Potency", "setting": "[14]", "result": "inactive"}
    ]},
    {"smiles": "O=C(c1cc2ccccc2o1)N1CCN(Cc2ccccc2)CC1", "values": [
      {"measurement": "Potency", "setting": "[1]", "result": "inactive"},
      {"measurement": "Potency", "setting": "[2]", "result": "inactive"},
      {"measurement": "Potency", "setting": "[3]", "result": "inactive"},
      {"measurement": "ratio activity, negative = inhibition", "setting": "[4]", "result": 2.34, "unit": "%"}
    ]},
    {"smiles": "CCOC(=O)Cc1ccc(-c2ccccc2)cc1", "values": [
      {"measurement": "Potency", "setting": "[1]", "result": "inactive"},
      {"measurement": "Potency", "setting": "[2]", "result": "inactive"},
      {"measurement": "Potency", "setting": "[3]", "result": "inactive"},
      {"measurement": "ratio activity, negative = inhibition", "setting": "[4]", "result": 4.96, "unit": "%"}
    ]},
    {"smiles": "COc1ccc(C(=O)c2ccc(C)cc2)c(O)c1", "values": [
      {"measurement": "Potency", "setting": "[5]", "result": "14.4 µM (active)"},
      {"measurement": "Potency", "setting": "[2]", "result": "inactive"},
      {"measurement": "Potency", "setting": "[3]", "result": "inactive"},
      {"measurement": "ratio activity, negative = inhibition", "setting": "[4]", "result": 6.33, "unit": "%"}
    ]},
    {"smiles": "O=S(=O)(O)CC(S)CS", "note": "(stereo not drawn)", "values": [
      {"measurement": "Potency", "setting": "[1]", "result": "inactive"},
      {"measurement": "Potency", "setting": "[2]", "result": "inactive"}
    ]},
    {"smiles": "Cc1cccc(Nc2ncccc2C(=O)O)c1C", "values": [
      {"measurement": "Potency", "setting": "[1]", "result": "inactive"},
      {"measurement": "Potency", "setting": "[3]", "result": "inactive"},
      {"measurement": "ratio activity, negative = inhibition", "setting": "[4]", "result": 6.34, "unit": "%"}
    ]},
    {"smiles": "CO[C@@H]1[C@H](OC(=O)/C=C/C=C/C=C/C=C/C(=O)O)CC[C@]2(CO2)[C@H]1[C@@]1(C)O[C@@H]1CC=C(C)C", "values": [
      {"measurement": "Potency", "setting": "[1]", "result": "inactive"},
      {"measurement": "Potency", "setting": "[6]", "result": "13.7 µM (active)"},
      {"measurement": "activation", "setting": "[7]", "result": -4.17, "unit": "%"},
      {"measurement": "activation", "setting": "[8]", "result": -0.892, "unit": "%"},
      {"measurement": "activation", "setting": "[12]", "result": 1.85, "unit": "%"},
      {"measurement": "max response", "setting": "[13]", "result": -0.833, "unit": "%"}
    ]}
  ]
}
